Inconclusive results are not listed. Active and inactive are the calls of the source. Unless noted, calls follow the shape of the dose curve; as a rule, active = well fitted curve in the direction sought with a large enough effect in the repeat runs; inconclusive = weak or mixed curves; inactive = no such curve, though single readings can be large; an effect the other way counts as inactive or inconclusive.

Drawing on PubChem BioAssay (Tox21), this text covers outcome and Potency for five compounds.

Experiment [1] addresses Thyrotropin-releasing hormone receptor (Homo sapiens) (UniProt P34981). Put plainly: qHTS assay to identify small molecule agonists of the thyrotropin-releasing hormone receptor (TRHR) signaling pathway (AID 1346891; calls by dose curve). The settings on record: TRHR-HEK293 calcium fluorescence, agonist mode; series mostly up to 57.6 µM. The essentials: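 Readout was intracellular calcium fluorescence in TRHR-Hek293 cells. Cells were incubated 18 h, dye-loaded 2 h at 37 °C, and treated with compound in agonist mode.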

Experiment [2] is described as follows: Human pregnane X receptor (PXR) small molecule agonists, qHTS cell viability counter screen (AID 1346977). Also: nearly all actives have a fitted effect of over 50% in size. The settings on record: PXR-Luc HepG2 viability, CellTiter-Fluor, 24 h; series mostly up to 92.4 µM. The essentials: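 In each well, the PXR reporter HepG2 line was checked for viability: CellTiter-Fluor reagent added 23hr post-dosing, fluorescence read after 1hr incubation at 37C.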

Experiment [3] can be described thus: Caspase-3/7 induction in HepG2 cells by small molecules, qHTS assay (AID 1346978). Also: nearly all actives have a fitted effect of over 15% in size. The settings on record: HepG2 caspase-3/7 activation, Caspase-Glo luminescence, 17 h; series mostly up to 92.4 µM. The essentials: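 Wild-type HepG2 cells, 2,000/well, settled 5 hr at 37 C and 5% CO2, then compound-treated for 17 hr; caspase-3/7 activity read by luminescent Caspase-Glo 3/7 after 30 min at room temperature.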

Experiment [4] can be described thus: Caspase-3/7 induction in CHO-K1 cells by small molecules, qHTS assay (AID 1346980). Also: nearly all actives have a fitted effect of over 15% in size. Conditions: CHO-K1 caspase-3/7 induction, Caspase-Glo luminescence, 17 h; series mostly up to 92.4 µM. In outline:
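Wild-type CHO-K1 cells exposed to compounds for 17hr at 37 C, 5% CO2. Caspase-3/7 activity then measured by Caspase-Glo 3/7 luminescence after 30min at room temperature.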

A short description of experiment [5]: Caspase-3/7 induction in HepG2 cells by small molecules, qHTS cell viability counter screen (AID 1346981). Also: nearly all actives have a fitted effect of over 30% in size. The settings on record: CellTiter-Fluor fluorescence, 17 h; series mostly up to 92.4 µM. The essentials:
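HepG2, WT, 2,000 cells/well; 5 hr pre-incubation 37 C/5% CO2; compound pin-transferred from DMSO; 16 hr exposure; CellTiter-Fluor, 1 hr; fluorescence read.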

In experiment [6] the target is Nuclear receptor subfamily 1 group I member 2 (Homo sapiens) (UniProt O75469). Description: Human pregnane X receptor (PXR) small molecule agonists, qHTS assay (AID 1346982). Also: nearly all actives have a fitted effect of over 35% in size. Also: potency is read from the fitted curve at half-maximal effect. Conditions: PXR-Luc HepG2, CYP3A4 luciferase reporter, 24 h; series mostly up to 92.4 µM. The essentials:
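Luciferase signal from ONE-Glo (30 min, room temperature) measured activation of hPXR-driven CYP3A4 reporter expression in PXR-Luc HepG2 cells treated with compounds for 24 hr at 37 C.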

For experiment [7] the target is unchanged. Put plainly: CYP3A4 induction through human pregnane X receptor (PXR) by small molecules, qHTS assay (AID 1346984). Also: nearly all actives have a fitted effect of over 40% in size. Conditions: DPX-2 HepG2 PXR, CYP3A4-luciferin luminescence, 24 h; series mostly up to 46.1 µM. The essentials: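 Luminescence readout: luciferase signal after One-Glo (30 min, room temperature), following 3 h at 37C with 3uM final Luciferin-IPA P450 substrate. Cells were DPX-2 (HepG2, PXR/CYP3A4-luc co-transfected) dosed for 24 h.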

Experiment [8] has the same target. Description: Human pregnane X receptor (PXR) activation by small molecules, qHTS assay (AID 1346985). Also: nearly all actives have a fitted effect of over 40% in size. The settings on record: DPX-2 HepG2 CYP3A4-luciferase, 24 h; series mostly up to 38.3 µM. The essentials: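 DPX-2 cells (HepG2 co-transfected with a PXR response element and a CYP3A4-promoter luciferase construct) were seeded at 2,000 per well, rested 5 hr at 37C, then exposed to DMSO-dissolved compounds for 24 hr. Activation was read as luciferase luminescence.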

Experiment [9] has as its target Cytochrome P450 2D6 (Homo sapiens) (UniProt P10635). Put plainly: Cytochrome P450 Family 2 Subfamily D Member 6 (CYP2D6) small molecule antagonists: luciferase reporter qHTS assay (AID 1671196). Also: nearly all actives have a fitted effect of over 50% in size. Also: potency is read from the fitted curve at half-maximal effect. The settings on record: P450-Glo CYP2D6 enzyme assay, luciferin luminescence, 1 h; series mostly up to 115 µM. In outline: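 Read-out is luminescence from luciferin formed by CYP2D6 turnover of a proluciferin substrate, recorded as relative luminescence units. Reactions ran 1 h at room temperature after NADPH regeneration solution was added.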

The target of experiment [10] is Cytochrome P450 2C19 (Homo sapiens) (UniProt P33261). Put plainly: Cytochrome P450 Family 2 Subfamily C Member 19 (CYP2C19) small molecule antagonists: luciferase reporter qHTS assay (AID 1671197). Also: nearly all actives have a fitted effect of over 65% in size. Also: potency is read from the fitted curve at half-maximal effect. Conditions: P450-Glo CYP2C19 enzyme, luciferin luminescence, 1 h; series mostly up to 115 µM. The essentials: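 Enzyme-substrate mix with proluciferin substrate (P450-Glo CYP2C19 system) preincubated with compounds 10 min at room temperature; NADPH regeneration solution added, 37C for 1 h; detection reagent stops reaction, luminescence read after 20 min. Ketoconazole positive control.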
Chain of Cytochrome P450 2C19 (Homo sapiens) (P33261 whole entry, looked up): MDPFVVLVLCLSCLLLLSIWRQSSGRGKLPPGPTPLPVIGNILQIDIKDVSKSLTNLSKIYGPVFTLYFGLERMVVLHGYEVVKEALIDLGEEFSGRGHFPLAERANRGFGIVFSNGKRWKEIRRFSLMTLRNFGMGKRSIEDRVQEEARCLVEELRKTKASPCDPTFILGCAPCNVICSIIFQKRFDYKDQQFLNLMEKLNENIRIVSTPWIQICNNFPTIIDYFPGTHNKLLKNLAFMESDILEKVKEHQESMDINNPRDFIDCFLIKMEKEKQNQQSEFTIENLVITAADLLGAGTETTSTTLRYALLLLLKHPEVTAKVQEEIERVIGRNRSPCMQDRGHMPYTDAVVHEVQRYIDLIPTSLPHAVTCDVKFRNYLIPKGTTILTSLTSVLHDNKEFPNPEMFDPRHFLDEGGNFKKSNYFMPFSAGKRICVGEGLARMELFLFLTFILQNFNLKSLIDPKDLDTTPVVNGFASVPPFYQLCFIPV

Experiment [11] has as its target Cytochrome P450 2C9 (Homo sapiens) (UniProt P11712). Description: Cytochrome P450 Family 2 Subfamily C Member 9 (CYP2C9) small molecule antagonists: luciferase reporter qHTS assay (AID 1671198). Also: nearly all actives have a fitted effect of over 50% in size. The settings on record: P450-Glo CYP2C9 enzyme assay, luciferin luminescence; series mostly up to 115 µM. The essentials: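 P450-Glo proluciferin substrate with CYP2C9 enzyme; 10 min RT preincubation, then NADPH regeneration 1 h at 37C; luciferin detection reagent 20 min RT, luminescence in relative luminescence units.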

Experiment [12] has as its target Cytochrome P450 1A2 (Homo sapiens) (UniProt P05177). Description: Cytochrome P450 Family 1 Subfamily A Member 2 (CYP1A2) small molecule antagonists: luciferase reporter qHTS assay (AID 1671199). Also: nearly all actives have a fitted effect of over 50% in size. Also: potency is read from the fitted curve at half-maximal effect. Conditions: P450-Glo CYP1A2 enzyme, luciferin luminescence, 1 h; series mostly up to 53 µM. In outline:
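P450-Glo CYP1A2, 1536-well qHTS: enzyme/proluciferin substrate + cpd (DMSO), 10 min RT; NADPH regen, 1 h RT; detection reagent, 20 min; luminescence, RLU.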

Experiment [13] concerns the target Voltage-gated inwardly rectifying potassium channel KCNH2 (Homo sapiens) (UniProt Q12809). Description: Human Ether-a-go-go-Related Gene (hERG) channel small molecule antagonists: fluorescence cell-based qHTS assay (AID 1671200). Conditions: hERG-U2OS cells, FluxOR thallium flux fluorescence; series mostly up to 76.8 µM. In outline:
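In this thallium-flux screen, overnight-cultured U2OS cells bearing the channel are dye-loaded in darkness for an hour, rested 10 min at room temperature, and then monitored kinetically at 480/540 nm for two minutes post-stimulus.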

Experiment [14] deals with Cytochrome P450 3A4 (Homo sapiens) (UniProt P08684). Put plainly: Cytochrome P450 Family 3 Subfamily A Member 4 (CYP3A4) small molecule antagonists: luciferase reporter qHTS assay (AID 1671201). Also: nearly all actives have a fitted effect of over 50% in size. The settings on record: P450-Glo CYP3A4 enzyme, luciferin luminescence, 1 h; series mostly up to 115 µM. In outline: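 CYP3A4 activity was followed with a P450-Glo proluciferin substrate. Test compounds in DMSO were preincubated 10 min; NADPH regeneration then ran 1 h, and light output was read 20 min after detection reagent.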
Chain of Cytochrome P450 3A4 (Homo sapiens) (P08684 whole entry, looked up): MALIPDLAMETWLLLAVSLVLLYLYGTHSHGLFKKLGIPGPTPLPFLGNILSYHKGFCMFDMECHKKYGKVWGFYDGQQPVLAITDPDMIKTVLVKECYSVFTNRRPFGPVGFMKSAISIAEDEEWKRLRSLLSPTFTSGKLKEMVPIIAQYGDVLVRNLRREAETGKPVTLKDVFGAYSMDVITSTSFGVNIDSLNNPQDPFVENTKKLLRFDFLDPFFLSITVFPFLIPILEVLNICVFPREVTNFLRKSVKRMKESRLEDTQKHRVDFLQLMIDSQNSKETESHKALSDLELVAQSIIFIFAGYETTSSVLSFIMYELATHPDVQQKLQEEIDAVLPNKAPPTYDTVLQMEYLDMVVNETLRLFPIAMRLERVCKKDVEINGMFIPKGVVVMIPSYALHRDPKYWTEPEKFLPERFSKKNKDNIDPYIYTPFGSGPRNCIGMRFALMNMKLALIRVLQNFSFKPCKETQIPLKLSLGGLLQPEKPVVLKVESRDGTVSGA

Experiment [15] is described as follows: Caspase-3/7 induction in CHO-K1 cells by small molecules, qHTS cell viability counter screen (AID 1346979). Also: nearly all actives have a fitted effect of over 35% in size. The settings on record: CellTiter-Fluor fluorescence, 17 h; series mostly up to 92.4 µM. In outline:
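Following a 5hr settling period, CHO-K1 cells at 1,500 per well received DMSO-dissolved compounds. Cell viability was quantified 16hr later by CellTiter-Fluor fluorescence, measured after 1hr with reagent at 37C.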

Chain of Nuclear receptor subfamily 1 group I member 2 (Homo sapiens) (O75469 whole entry, looked up): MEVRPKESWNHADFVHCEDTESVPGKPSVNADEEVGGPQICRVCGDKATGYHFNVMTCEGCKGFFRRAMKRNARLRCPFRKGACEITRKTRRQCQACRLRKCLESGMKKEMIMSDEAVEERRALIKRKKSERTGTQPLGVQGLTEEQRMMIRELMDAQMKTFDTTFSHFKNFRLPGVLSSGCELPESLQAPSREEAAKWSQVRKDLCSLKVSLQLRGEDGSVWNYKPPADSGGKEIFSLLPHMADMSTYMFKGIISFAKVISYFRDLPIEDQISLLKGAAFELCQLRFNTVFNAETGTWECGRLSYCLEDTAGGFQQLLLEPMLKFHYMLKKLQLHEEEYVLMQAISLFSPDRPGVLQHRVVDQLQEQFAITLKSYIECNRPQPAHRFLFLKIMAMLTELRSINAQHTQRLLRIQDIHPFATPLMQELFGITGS
Chain of Voltage-gated inwardly rectifying potassium channel KCNH2 (Homo sapiens) (Q12809 whole entry, looked up): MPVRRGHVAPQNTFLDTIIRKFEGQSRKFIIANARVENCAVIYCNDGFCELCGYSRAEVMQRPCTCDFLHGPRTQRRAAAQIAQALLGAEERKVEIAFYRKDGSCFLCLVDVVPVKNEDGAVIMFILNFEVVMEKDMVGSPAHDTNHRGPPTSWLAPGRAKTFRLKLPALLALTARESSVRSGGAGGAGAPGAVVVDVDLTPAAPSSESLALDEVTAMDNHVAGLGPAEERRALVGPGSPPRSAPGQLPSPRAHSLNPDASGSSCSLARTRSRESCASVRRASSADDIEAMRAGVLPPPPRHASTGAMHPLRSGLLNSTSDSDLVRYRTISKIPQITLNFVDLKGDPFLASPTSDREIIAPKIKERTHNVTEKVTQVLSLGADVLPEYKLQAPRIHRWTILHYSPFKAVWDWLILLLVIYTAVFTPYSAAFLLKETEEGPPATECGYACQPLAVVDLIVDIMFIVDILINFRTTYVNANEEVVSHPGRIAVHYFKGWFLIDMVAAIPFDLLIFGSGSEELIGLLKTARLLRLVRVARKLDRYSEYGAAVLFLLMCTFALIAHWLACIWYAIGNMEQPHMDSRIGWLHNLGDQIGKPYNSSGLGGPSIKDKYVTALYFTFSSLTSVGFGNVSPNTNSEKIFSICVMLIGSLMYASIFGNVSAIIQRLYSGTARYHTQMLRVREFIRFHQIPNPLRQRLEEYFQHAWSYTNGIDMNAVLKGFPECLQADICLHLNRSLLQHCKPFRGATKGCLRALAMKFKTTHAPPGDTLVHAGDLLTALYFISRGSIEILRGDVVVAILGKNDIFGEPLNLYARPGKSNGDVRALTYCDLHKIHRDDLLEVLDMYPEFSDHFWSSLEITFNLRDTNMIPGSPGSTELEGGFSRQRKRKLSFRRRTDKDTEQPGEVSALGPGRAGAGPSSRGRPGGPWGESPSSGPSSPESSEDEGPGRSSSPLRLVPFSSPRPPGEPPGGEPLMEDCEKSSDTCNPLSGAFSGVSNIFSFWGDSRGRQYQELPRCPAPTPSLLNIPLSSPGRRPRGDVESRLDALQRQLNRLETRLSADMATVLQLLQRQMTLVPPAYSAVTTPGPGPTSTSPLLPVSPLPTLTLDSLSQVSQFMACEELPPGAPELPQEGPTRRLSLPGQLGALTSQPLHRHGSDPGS
Chain of Cytochrome P450 2C9 (Homo sapiens) (P11712 whole entry, looked up): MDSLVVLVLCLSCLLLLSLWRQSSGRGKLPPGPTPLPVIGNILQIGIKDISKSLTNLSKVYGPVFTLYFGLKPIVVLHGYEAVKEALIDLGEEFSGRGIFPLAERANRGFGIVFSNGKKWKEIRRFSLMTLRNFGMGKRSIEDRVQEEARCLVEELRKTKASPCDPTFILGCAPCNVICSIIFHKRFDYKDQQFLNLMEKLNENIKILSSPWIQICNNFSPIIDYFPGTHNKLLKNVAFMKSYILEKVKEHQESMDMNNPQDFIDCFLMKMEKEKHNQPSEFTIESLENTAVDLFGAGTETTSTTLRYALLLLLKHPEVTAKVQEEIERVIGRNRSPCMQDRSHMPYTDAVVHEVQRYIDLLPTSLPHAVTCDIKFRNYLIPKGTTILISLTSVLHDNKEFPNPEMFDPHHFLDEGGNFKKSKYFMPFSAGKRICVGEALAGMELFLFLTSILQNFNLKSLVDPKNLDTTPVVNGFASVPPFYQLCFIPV
Chain of Cytochrome P450 2D6 (Homo sapiens) (P10635 whole entry, looked up): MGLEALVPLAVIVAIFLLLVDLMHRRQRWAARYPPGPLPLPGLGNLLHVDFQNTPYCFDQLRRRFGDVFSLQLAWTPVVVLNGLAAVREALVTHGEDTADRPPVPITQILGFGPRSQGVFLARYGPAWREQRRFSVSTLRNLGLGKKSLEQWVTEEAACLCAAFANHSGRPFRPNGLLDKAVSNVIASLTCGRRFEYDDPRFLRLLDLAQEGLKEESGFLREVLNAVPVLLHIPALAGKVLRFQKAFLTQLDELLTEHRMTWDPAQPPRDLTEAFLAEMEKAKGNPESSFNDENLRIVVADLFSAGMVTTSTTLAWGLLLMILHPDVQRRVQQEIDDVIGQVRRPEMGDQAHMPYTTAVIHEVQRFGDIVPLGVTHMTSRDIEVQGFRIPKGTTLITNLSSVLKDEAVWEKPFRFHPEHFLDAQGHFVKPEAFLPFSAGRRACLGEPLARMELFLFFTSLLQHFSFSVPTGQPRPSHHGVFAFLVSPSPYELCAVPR
Chain of Thyrotropin-releasing hormone receptor (Homo sapiens) (P34981 whole entry, looked up): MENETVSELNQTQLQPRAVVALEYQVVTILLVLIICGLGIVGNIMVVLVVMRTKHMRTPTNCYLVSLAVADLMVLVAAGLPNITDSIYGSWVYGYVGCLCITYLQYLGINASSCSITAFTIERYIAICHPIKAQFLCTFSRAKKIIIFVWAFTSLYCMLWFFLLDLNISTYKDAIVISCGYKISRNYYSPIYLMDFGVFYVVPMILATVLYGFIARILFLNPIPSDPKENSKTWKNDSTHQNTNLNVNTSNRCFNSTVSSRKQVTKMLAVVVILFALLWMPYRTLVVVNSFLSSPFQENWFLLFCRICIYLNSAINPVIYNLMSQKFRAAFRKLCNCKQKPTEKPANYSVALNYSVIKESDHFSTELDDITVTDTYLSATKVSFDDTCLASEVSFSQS
Chain of Cytochrome P450 1A2 (Homo sapiens) (P05177 whole entry, looked up): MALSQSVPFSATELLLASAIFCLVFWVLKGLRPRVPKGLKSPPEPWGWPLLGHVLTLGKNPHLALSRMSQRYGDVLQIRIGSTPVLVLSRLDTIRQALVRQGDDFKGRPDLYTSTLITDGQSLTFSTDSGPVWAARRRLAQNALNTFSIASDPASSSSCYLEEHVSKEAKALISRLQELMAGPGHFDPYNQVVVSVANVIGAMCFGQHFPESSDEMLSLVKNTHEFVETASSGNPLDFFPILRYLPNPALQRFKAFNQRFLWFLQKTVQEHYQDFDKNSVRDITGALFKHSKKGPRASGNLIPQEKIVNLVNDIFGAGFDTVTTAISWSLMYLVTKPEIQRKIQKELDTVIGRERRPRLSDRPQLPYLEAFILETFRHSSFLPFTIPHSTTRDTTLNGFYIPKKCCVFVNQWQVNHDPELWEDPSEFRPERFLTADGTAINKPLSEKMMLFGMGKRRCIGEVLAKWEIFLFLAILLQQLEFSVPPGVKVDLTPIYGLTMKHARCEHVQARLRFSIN

On to `C[N+](C)(C)CC[N+]1(C)Cc2c(Cl)c(Cl)c(Cl)c(Cl)c2C1`, for which the outcome in [1], in experiment [3], in experiment [4] and in [5] was inactive. Moreover, the Potency result in experiment [2], in experiment [6], in experiment [7], in [8], in experiment [10] and in [11] was “inactive” in each case. Moreover, the Potency entry in [12], in [13] and in experiment [14] was “inactive” in each case. In experiment [9], the Potency is 1.55 µM (active).

As for `CCCCCCOC(=O)c1ccccc1O`, the result in experiment [1], in experiment [3] and in [5] was inactive. For the same compound, the Potency result in experiment [2], in [15], in experiment [6], in experiment [9], in experiment [11] and in experiment [14] was “inactive” in each case.

Consider `c1ccc(SCCSc2ccccc2)cc1`, for which the result in [1], in experiment [3], in experiment [4] and in experiment [5] was inactive. Besides, the Potency entry in experiment [2], in experiment [13] and in [14] was “inactive” each time. The Potency was 7.63 µM (active) in [6], 3.53 µM (active) in experiment [10] and 31.4 µM (active) in experiment [12].

On to `CCCCNc1ccccc1`, for which the result in experiment [1], in [3], in [4] and in experiment [5] was inactive. For the same compound, the Potency result in experiment [2], in [9], in [10], in [11], in experiment [12] and in experiment [14] was “inactive” throughout.

For `C=CCn1c(=O)n([C@@H]2O[C@H](CO)[C@@H](O)[C@H]2O)c2nc(N)[nH]c(=O)c21`, the result in experiment [1], in experiment [3] and in [5] was inactive. For the same compound, the Potency entry in experiment [2], in experiment [15], in [7], in [8], in [9] and in [10] was “inactive” each time. The Potency entry in experiment [11], in [13] and in experiment [14] was “inactive” in each case.
